{
  "source": "PubChem BioAssay AID602373",
  "about": "(National Center for Advancing Translational Sciences (NCATS), 2012)",
  "note": "Records with an inconclusive call do not appear. Unmarked numbers belong to inactive results. Calls of active or inactive are those of the source. Calls follow the shape of the dose curve; as a rule, active = well fitted inhibition curve with a large enough effect; inconclusive = small, poorly fitted or top-dose-only effect; inactive = no such curve, though single readings can be large or run the other way.",
  "data": [
    {"assay": "qHTS Assay for Inhibitors of Bacillus subtilis Sfp phosphopantetheinyl transferase (PPTase): Hepg2 Assay", "conditions": "HepG2 cytotoxicity counter-screen; series mostly up to 46.1 µM; activity change, negative = inhibition: at the top concentration", "from_the_text": "The covalent attachment of a phosphopantetheinyl (4'-PP) arm to a variety of synthases and other proteins is a key posttranslational protein modification. The 4'-PP is installed on the proteins post-translationally from coenzyme A (CoA) on a conserved serine residue by action of phosphopantetheinyl transferase (PPTase) enzymes. Phosphopantetheinylation is essential for synthase activity, and removal of the PPTase gene precludes natural product synthesis in microorganisms, or in the case of fatty acid biosynthesis, renders the organism unviable. PPTase enzymes belong to a distinct structural superfamily. Within bacteria, these enzymes are grouped into two classes based upon primary structure, the AcpS-Type and Sfp-Type PPTases.\nSfp-type PPTases, corresponding to an activator of surfactin production in Bacillus subtilis, are responsible for modifying type I polyketide and nonribosomal peptide synthases of prokaryotes. Sfp-type PPTases are responsible for the activation of a variety of pathogen-associated virulence factors. Among these compounds are toxins such as mycolactone from Mycobacterium ulcerans, siderophores such as vibriobactin from Vibrio cholerae or mycobactin from Mycobacterium tuberculosis, as well as the mycolic acids which form the waxy cell wall of Mycobacteria. The biosyntheses of these natural products are considered attractive targets for drug design.\nIn search of small molecule Sfp-PPTase inhibitors, a fluorescence quenching assay was developed for detection of Bacillus subtilis Sfp-PPTase enzymatic activity in a miniaturized high-throughput format. The consensus ybbr acceptor peptide […] was N-terminally labeled with Black Hole Quencher-2 (BHQ-2) and used in combination with rhodamine-labeled coenzyme A as a co-substrate.\nPhosphopantetheinyl transfer is a process essential to cellular viability and maintenance in all forms of life. Cell-permeable and stable compounds acting as PPTase inhibitors are anticipated to be growth inhibitory agents. This assay sought to assess the toxicity of test compounds in the HepG2 hepatocarcinoma cells; a human cell line whose use additionally determines the toxicity of test article metabolites.\nNIH Chemical Genomics Center [NCGC]\nNIH Molecular Libraries Probe Centers Network [MLPCN]\nAssay Submitter (PI): Michale Burkart, University of California, San Diego\nTest compounds' toxicity was assessed by measuring cellular ATP content using a luciferase-coupled ATP quantitation assay (CellTiter-Glo; Promega, Madison, WI). In this assay, luminescent signal is proportional to amount of ATP, and thus to the number of metabolically competent cells. Briefly, Hepg2 cell suspension (5 uL, 4 x 10^5 cells/mL) was dispensed into 1,536-well tissue-culture treated white/solid bottom assay plates (Greiner Bio-One North America, Monroe, NC) using a Flying Reagent Dispenser (Aurora Discovery, Carlsbad, CA). Cells were incubated at 37 deg C for 6 hr to allow for cell attachment, followed by addition of compounds via pin tool (Kalypsys, San Diego, CA). After compound addition, plates were incubated for 48 hr at 37 deg C. At the end of the incubation period, CellTiter-Glo reagent (5 uL) was added, plates were incubated at room temperature in the dark for 30 min, and the luminescence intensity of each well was determined using a ViewLux plate reader (PerkinElmer, Shelton, CT). The positive control was 92 uM and 41 uM of tetra-N-Octylammonium bromide, and the negative control was DMSO.", "units": {"activity change, negative = inhibition": "%"}, "values": [
      {"smiles": "Cc1ccnc(NC(=O)N2CCN(c3cccc(C(F)(F)F)c3)CC2)c1", "Potency": "6.28 µM (active)"},
      {"smiles": "Cc1cc(C)nc(NC(=S)N2CCN(c3ccc(NS(C)(=O)=O)nn3)CC2)c1", "activity change, negative = inhibition": 0.438},
      {"smiles": "Cc1cc(C)nc(NC(=S)N2CCN(c3ccc(N4CCCC4)nn3)CC2)c1", "activity change, negative = inhibition": 2.21},
      {"smiles": "Cc1cc(C)nc(NC(=S)N2CCN(S(=O)(=O)c3cccc(C(F)(F)F)c3)CC2)c1", "activity change, negative = inhibition": -12.4},
      {"smiles": "S=C(Nc1cc(Cl)ccn1)N1CCN(c2ccc(Cl)cc2Cl)CC1", "activity change, negative = inhibition": -11.7},
      {"smiles": "Cc1cc(C)nc(NC(=S)N2CCN(c3nncs3)CC2)c1", "activity change, negative = inhibition": -6.67},
      {"smiles": "Cc1ccnc(NC(=S)N2CCN(c3ccc(Br)cc3)CC2)c1", "activity change, negative = inhibition": -4.53},
      {"smiles": "Cc1cc(C)nc(NC(=S)N2CCN(c3cc(F)cc(F)c3)CC2)c1", "activity change, negative = inhibition": 3.56},
      {"smiles": "CC(=O)c1ccc(N2CCN(C(=S)Nc3cc(C)ccn3)CC2)cc1", "activity change, negative = inhibition": -7.72},
      {"smiles": "Cc1cc(C)nc(NC(=S)N2CCN(c3ncccc3C#N)CC2)c1", "activity change, negative = inhibition": -4.59},
      {"smiles": "Cc1cc(C)nc(NC(=S)N2CCN(c3ccsc3)CC2)c1", "activity change, negative = inhibition": -8.98},
      {"smiles": "Cc1cc(C)nc(NC(=S)N2CCN(c3ncccc3Cl)CC2)c1", "activity change, negative = inhibition": 2.69},
      {"smiles": "COc1cccc(NC(=S)N2CCN(c3ccc(Cl)cc3Cl)CC2)n1", "activity change, negative = inhibition": -2.52},
      {"smiles": "FC(F)(F)c1cccc(N2CCN(C(=S)Nc3cc(C(F)(F)F)ccn3)CC2)c1", "Potency": "19.9 µM (active)"},
      {"smiles": "Cc1cc(C)nc(Nc2nnc(N3CCN(c4cccc(C(F)(F)F)c4)CC3)s2)c1", "activity change, negative = inhibition": -11.6},
      {"smiles": "Cc1ccnc(N=C(N)N2CCN(c3cccc(C(F)(F)F)c3)CC2)c1", "Potency": "28.1 µM (active)"},
      {"smiles": "Cc1cc(C)nc(NC(=S)N2CCN(c3noc4ccccc34)CC2)c1", "activity change, negative = inhibition": -8.93},
      {"smiles": "COc1ccc(N2CCN(C(=S)Nc3cc(C)ccn3)CC2)cc1", "activity change, negative = inhibition": -8.81},
      {"smiles": "COc1cccc(NC(=S)N2CCN(c3cccc(C(F)(F)F)c3)CC2)n1", "Potency": "28.1 µM (active)"},
      {"smiles": "COc1cccc(NC(=S)N2CCN(c3cccc(C(F)(F)F)n3)CC2)n1", "activity change, negative = inhibition": -11.6},
      {"smiles": "COc1cccc(NC(=S)N2CCN(c3ccc(C(F)(F)F)cc3[N+](=O)[O-])CC2)n1", "activity change, negative = inhibition": -3.46},
      {"smiles": "Cc1cc(C)nc(NC(=S)N2CCN(c3ccc4ncccc4c3[N+](=O)[O-])CC2)c1", "activity change, negative = inhibition": 1.59},
      {"smiles": "Cc1cc(C)nc(NC(=S)N2CCN(Cc3c(F)cccc3Cl)CC2)c1", "activity change, negative = inhibition": 4.35},
      {"smiles": "Cc1cc(NC(=S)N2CCN(c3cccc(C(F)(F)F)c3)CC2)nc2ccccc12", "activity change, negative = inhibition": -4.95},
      {"smiles": "Cc1cc(C)nc(NC(=S)N2CCN(c3ccncc3)CC2)c1", "activity change, negative = inhibition": 7.96},
      {"smiles": "Cc1cc(C)nc(NC(=S)N2CCN(c3cnc4nccn4c3)CC2)c1", "activity change, negative = inhibition": -7.6},
      {"smiles": "FC(F)(F)c1cccc(N2CCN(C(=S)Nc3nccc4ccccc34)CC2)c1", "activity change, negative = inhibition": 1.47},
      {"smiles": "COc1cccc(NC(=S)N2CCN(c3ccccc3C(F)(F)F)CC2)n1", "activity change, negative = inhibition": -4.58},
      {"smiles": "Cc1ccnc(NC(=S)NC2CN(c3cccc(C(F)(F)F)c3)C2)c1", "Potency": "25 µM (active)"},
      {"smiles": "Cc1ccnc(NC(=S)N2CCCN(c3cccc(C(F)(F)F)c3)CC2)c1", "Potency": "25 µM (active)"},
      {"smiles": "Cc1ccnc(NC(=S)NCCN(C)c2cccc(C(F)(F)F)c2)c1", "activity change, negative = inhibition": 3.44},
      {"smiles": "CN(C)c1ccc2nc(NC(=S)N3CCN(c4cccc(C(F)(F)F)c4)CC3)sc2c1", "Potency": "8.88 µM (active)"},
      {"smiles": "Cc1ccnc(NC(=S)N2CCNCC2)c1", "activity change, negative = inhibition": -3.85},
      {"smiles": "S=C(Nc1cc(Cl)ccn1)N1CCN(c2cc(Cl)cc(Cl)c2)CC1", "Potency": "9.96 µM (active)"},
      {"smiles": "FC(F)(F)c1cccc(N2CCN(C(=S)Nc3cnccn3)CC2)c1", "activity change, negative = inhibition": -0.551},
      {"smiles": "FC(F)(F)c1cnc(N2CCN(C(=S)Nc3cc(Cl)ccn3)CC2)c(Cl)c1", "activity change, negative = inhibition": -6.14},
      {"smiles": "Cc1cc(C)nc(NC(=S)N2CCN(c3nsc4ccccc34)CC2)c1", "activity change, negative = inhibition": -7.35}
    ]}
  ]
}
